Measurements: PubChem BioAssay (Tox21)
A number with no mark means an inactive call. Results filed as inconclusive are left out. Activity calls are given as the source filed them. Calls follow the shape of the dose curve; as a rule, active = well fitted curve in the direction sought with a large enough effect in the repeat runs; inconclusive = weak or mixed curves; inactive = no such curve, though single readings can be large; an effect the other way counts as inactive or inconclusive.

Assay: qHTS RealTime-Glo MT Cell Viability Assay in HEK293 cells - 0 hour (AID 1224880); also: top concentration of the series differs between compounds; nearly all actives have a fitted effect of over 45% in size
Conditions: RealTime-Glo luminescence; series mostly up to 76.8 µM; activity change, negative = cytotoxicity: at the top concentration
Outline: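 HEK293 + NanoLuc + prosubstrate, 600 cells/well; 5 h, 37 C/5% CO2; compound 23 nL in DMSO by pintool; 37 C; luminescence read at 0, 8, 16, 24, 32 and 40 h time points.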
% is scaled to controls: 0 for no effect and ±100 for the full control effect.

Row | SMILES | activity change, negative = cytotoxicity
1 | OCCCCC(O)CO (stereo not drawn) | 7.15%
2 | CN(C)C(=O)CNC(=O)Cc1ccccc1 | 1.54% [at 35.3 µM]
3 | CN(CCOc1ccc(NS(C)(=O)=O)cc1)CCc1ccc(NS(C)(=O)=O)cc1 | 27.3% [at 35.3 µM]
4 | C=CC(OCC)OCC | 4.06%
5 | CCCCCCCCSCC | 1.57%
6 | Cc1[nH]cnc1-c1ccc(Cl)cc1 | 7.52% [at 35.3 µM]
7 | c1ccc2c(c1)ccc1c3ccccc3ccc21 | 12.5% [at 35.3 µM]
8 | NS(=O)(=O)c1cc2c(cc1Cl)CN(C1CCCCC1)C2=O | 5.57% [at 35.3 µM]
9 | Oc1cn2c(n1)Nc1ccc(Cl)c(Cl)c1C2 | -2.73% [at 15.8 µM]
10 | CCOC(=O)c1ncn2c1CN(C)C(=O)c1cc(F)ccc1-2 | -8.05% [at 35.3 µM]
11 | CC(C)(C)c1cc(CCC(=O)NN)cc(C(C)(C)C)c1O | 24.7%
12 | C[Si](C)=O | -1.57% [at 6.97 µM]
13 | COP(=O)(OC)OC(c1ccc(Cl)cc1)P(=O)(OC)OC (stereo not drawn) | 10.5% [at 35.3 µM]
14 | CCOCCOCCOCC | 5.31%
15 | CC1=C(C(=O)O)N2C(=O)[C@@H](NC(=O)[C@H](N)c3ccc(O)cc3)[C@H]2SC1 | 11.7% [at 35.3 µM]
16 | CC(C)CC(=O)O | -5.5%

Row | SMILES | activity change, negative = cytotoxicity
17 | CC(COC(C)(C)C)OCCCO (stereo not drawn) | 9.18%
18 | CC(C)CCCCOC(=O)c1ccccc1C(=O)OCCCCC(C)C | -11.2%
19 | CC(CO)c1ccccc1 (stereo not drawn) | 5.09%
20 | CC(=O)NCc1c(I)c(NC(C)=O)c(I)c(C(=O)O)c1I | 2.92% [at 35.3 µM]
21 | O=C(OCC(COC(=O)c1cccnc1)(COC(=O)c1cccnc1)COC(=O)c1cccnc1)c1cccnc1 | 7.89% [at 35.3 µM]
22 | CCOC(=O)c1ccc(OC(=O)CCCCCN=C(N)N)cc1 | 1.55% [at 35.3 µM]
23 | CC(C)(C)c1n[nH]c(=S)n(N)c1=O | 9.47%
24 | CC(C)C(=O)OCCc1ccccc1 | 9.31%
25 | CC(=O)Nc1ccc(S(=O)(=O)Cl)cc1 | -13.1%
26 | CCCCOC(=O)c1ccccc1 | 8.92%
27 | CCCCCCN | 0.814%
28 | COC(=O)C1CC(=O)C(C(=O)OC)CC1=O (stereo not drawn) | 2.08% [at 6.97 µM]
29 | BrCc1cccc(Oc2ccccc2)c1 | -14.9%
30 | Cc1cccc(OCC(O)CNC(C)(C)C)c1C (stereo not drawn) | 9.94% [at 35.3 µM]
31 | OCCC(F)(F)C(F)(F)C(F)(F)C(F)(F)C(F)(F)C(F)(F)C(F)(F)C(F)(F)F | -2.93%

Assay: A CellTox Green Cytotoxicity Assay to monitor cytotoxicity in HEK293 cells - 32 hour (AID 1224881); also: nearly all actives have a fitted effect of over 40% in size; also: potency is read from the fitted curve at half-maximal effect
Conditions: CellTox Green fluorescence; series mostly up to 76.8 µM; cytotoxicity increase: at the top concentration
Outline: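 Tox21 screen in HEK293: membrane-impermeant cyanine dye fluoresces on binding dead-cell DNA; compound pinned 5 h post-seeding, plates held at 37 C, signal read repeatedly through 40 h.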

Row | SMILES | cytotoxicity increase | Potency
32 | OCCCCC(O)CO (stereo not drawn) | -12.9% | –
33 | Cc1cccc2nccnc12 | – | 24.5 µM (active)
34 | CN(C)C(=O)CNC(=O)Cc1ccccc1 | -0.956% [at 35.3 µM] | –
35 | CN(CCOc1ccc(NS(C)(=O)=O)cc1)CCc1ccc(NS(C)(=O)=O)cc1 | -2.09% [at 35.3 µM] | –
36 | C=CC(OCC)OCC | -1.84% | –
37 | CCCCCCCCSCC | -1.55% | –
38 | Cc1[nH]cnc1-c1ccc(Cl)cc1 | 0.794% [at 35.3 µM] | –
39 | c1ccc2c(c1)ccc1c3ccccc3ccc21 | 1.74% [at 35.3 µM] | –
40 | NS(=O)(=O)c1cc2c(cc1Cl)CN(C1CCCCC1)C2=O | -3.18% [at 35.3 µM] | –
41 | Oc1cn2c(n1)Nc1ccc(Cl)c(Cl)c1C2 | -4.2% [at 15.8 µM] | –
42 | CCOC(=O)c1ncn2c1CN(C)C(=O)c1cc(F)ccc1-2 | -11.9% [at 35.3 µM] | –
43 | CN1C(C)(C)CCCC1(C)C | 0.808% [at 35.3 µM] | –
44 | CC(C)(C)c1cc(CCC(=O)NN)cc(C(C)(C)C)c1O | 0% | –
45 | C[Si](C)=O | 10.3% [at 6.97 µM] | –
46 | CCc1ccc(C=O)cc1 | 7.09% | –
47 | CC(=O)OC(C)OC(=O)C(C)c1ccc(-c2ccccc2)c(F)c1 (stereo not drawn) | -8.08% [at 35.3 µM] | –
48 | COP(=O)(OC)OC(c1ccc(Cl)cc1)P(=O)(OC)OC (stereo not drawn) | 0.434% [at 35.3 µM] | –
49 | CCOCCOCCOCC | -1.39% | –

Row | SMILES | cytotoxicity increase | Potency
50 | CC1=C(C(=O)O)N2C(=O)[C@@H](NC(=O)[C@H](N)c3ccc(O)cc3)[C@H]2SC1 | 2.32% [at 35.3 µM] | –
51 | COc1ccc2c(c1OC)C(=O)O[C@@H]2[C@H]1c2c(cc3c(c2OC)OCO3)CCN1C | -4.09% [at 35.3 µM] | –
52 | CC(C)CC(=O)O | -3.12% | –
53 | CC(COC(C)(C)C)OCCCO (stereo not drawn) | -6.66% | –
54 | CC(C)CCCCOC(=O)c1ccccc1C(=O)OCCCCC(C)C | -7.79% | –
55 | CC(CO)c1ccccc1 (stereo not drawn) | -8.96% | –
56 | CC(=O)NCc1c(I)c(NC(C)=O)c(I)c(C(=O)O)c1I | -0.968% [at 35.3 µM] | –
57 | O=C(OCC(COC(=O)c1cccnc1)(COC(=O)c1cccnc1)COC(=O)c1cccnc1)c1cccnc1 | 0.59% [at 35.3 µM] | –
58 | CCOC(=O)c1ccc(OC(=O)CCCCCN=C(N)N)cc1 | -34.2% [at 35.3 µM] | –
59 | CC(C)(C)c1n[nH]c(=S)n(N)c1=O | -7.92% | –
60 | CC(=O)Nc1ccc(S(=O)(=O)Cl)cc1 | -6.48% | –
61 | CCCCOC(=O)c1ccccc1 | 2% | –
62 | CCCCCCN | -5.9% | –
63 | Cc1ccccc1OCC(O)CO (stereo not drawn) | -3.16% [at 35.3 µM] | –
64 | COC(=O)C1CC(=O)C(C(=O)OC)CC1=O (stereo not drawn) | 0.949% [at 6.97 µM] | –
65 | BrCc1cccc(Oc2ccccc2)c1 | -0.562% | –
66 | Cc1cccc(OCC(O)CNC(C)(C)C)c1C (stereo not drawn) | -5.99% [at 35.3 µM] | –
67 | OCCC(F)(F)C(F)(F)C(F)(F)C(F)(F)C(F)(F)C(F)(F)C(F)(F)C(F)(F)F | 1.44% | –

Assay: A CellTox Green Cytotoxicity Assay to monitor cytotoxicity in HepG2 cells - 0 hour (AID 1224882); also: nearly all actives have a fitted effect of over 35% in size
Conditions: CellTox Green fluorescence; series mostly up to 76.8 µM; cytotoxicity: at the top concentration
Outline: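 Measurements at 0, 8, 16, 24, 32 and 40 h of treatment captured CellTox Green fluorescence in HepG2 cells that had been co-plated with reagent and preincubated 5 h at 37 C/5% CO2.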

Row | SMILES | cytotoxicity
68 | OCCCCC(O)CO (stereo not drawn) | 0.0727%
69 | CN(C)C(=O)CNC(=O)Cc1ccccc1 | -12.9% [at 35.3 µM]
70 | CN(CCOc1ccc(NS(C)(=O)=O)cc1)CCc1ccc(NS(C)(=O)=O)cc1 | -4.94% [at 35.3 µM]
71 | C=CC(OCC)OCC | 0.485%
72 | Cc1[nH]cnc1-c1ccc(Cl)cc1 | -7.61% [at 35.3 µM]
73 | Oc1cn2c(n1)Nc1ccc(Cl)c(Cl)c1C2 | 3.67% [at 15.8 µM]
74 | CCOC(=O)c1ncn2c1CN(C)C(=O)c1cc(F)ccc1-2 | -8.51% [at 35.3 µM]
75 | CC(C)(C)c1cc(CCC(=O)NN)cc(C(C)(C)C)c1O | -0.307%
76 | C[Si](C)=O | -2.11% [at 6.97 µM]
77 | CCc1ccc(C=O)cc1 | -0.284%
78 | CC(=O)OC(C)OC(=O)C(C)c1ccc(-c2ccccc2)c(F)c1 (stereo not drawn) | 24.8% [at 35.3 µM]
79 | COP(=O)(OC)OC(c1ccc(Cl)cc1)P(=O)(OC)OC (stereo not drawn) | -8.54% [at 35.3 µM]
80 | CCOCCOCCOCC | -0.0438%
81 | CC1=C(C(=O)O)N2C(=O)[C@@H](NC(=O)[C@H](N)c3ccc(O)cc3)[C@H]2SC1 | 4.31% [at 35.3 µM]
82 | COc1ccc2c(c1OC)C(=O)O[C@@H]2[C@H]1c2c(cc3c(c2OC)OCO3)CCN1C | -4.9% [at 35.3 µM]
83 | CC(COC(C)(C)C)OCCCO (stereo not drawn) | -4.65%
84 | CC(C)CCCCOC(=O)c1ccccc1C(=O)OCCCCC(C)C | 0.414%
85 | CC(CO)c1ccccc1 (stereo not drawn) | -2.35%
86 | CC(C)(C)c1n[nH]c(=S)n(N)c1=O | -6.14%
87 | CC(C)C(=O)OCCc1ccccc1 | -6.75%
88 | CCCCOC(=O)c1ccccc1 | 2.29%
89 | CCCCCCN | 1.75%
90 | Cc1ccccc1OCC(O)CO (stereo not drawn) | 2.56% [at 35.3 µM]
91 | COC(=O)C1CC(=O)C(C(=O)OC)CC1=O (stereo not drawn) | -5.98% [at 6.97 µM]
92 | Cc1cccc(OCC(O)CNC(C)(C)C)c1C (stereo not drawn) | -8.94% [at 35.3 µM]
93 | OCCC(F)(F)C(F)(F)C(F)(F)C(F)(F)C(F)(F)C(F)(F)C(F)(F)C(F)(F)F | 2.07%
